Test results from PubChem BioAssay (EPA / NIEHS).
Records with an inconclusive call do not appear. The source holds several records for some structures; these can differ, active in one and inactive in another. Activity calls are given as the source filed them. The calls were made as follows, unless noted: active = hit-call score of the fitted dose curve at least 0.9, where 1 is the maximum; inactive = score below 0.9.

Legend:
[1] = read-out: Nuclear factor erythroid 2-related factor 2 (Homo sapiens) (UniProt Q16236); assay: LTEA_HepaRG_NFE2L2: Life Technologies and Expression Analysis (LTEA) Assay for Nuclear factor erythroid 2-related factor 2 (NFE2L2) Transcription Factor using HepaRG (AID 2283527); conditions: mRNA level, 48 h; actives raise or lower the signal
In short: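 HepaRG, 48 h dosing, 8-pt half-log series from 100 uM in 0.5% DMSO, duplicates. Read-out: NFE2L2 mRNA by qRT-PCR (ACTB/GAPDH/POLR2A normalization). Bidirectional curve fit vs DMSO baseline.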

[2] = read-out: succinate dehydrogenase complex iron sulfur subunit B (SDHB), SDHB (gene 6390); assay: LTEA_HepaRG_SDHB: Life Technologies and Expression Analysis (LTEA) Assay for succinate dehydrogenase complex iron sulfur subunit B (SDHB) using HepaRG (AID 2283528); conditions: mRNA level, 48 h; actives raise or lower the signal
In short: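 HepaRG, 48 h exposure, 8-pt half-log series from 100 uM in 0.5% DMSO, duplicates. Readout: SDHB mRNA by Fluidigm qRT-PCR vs housekeeping genes; bidirectional fit relative to DMSO.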

[3] = read-out: Signal transducer and activator of transcription 3 (Homo sapiens) (UniProt P40763); assay: LTEA_HepaRG_STAT3: Life Technologies and Expression Analysis (LTEA) Assay for Signal transducer and activator of transcription (STAT3) using HepaRG (AID 2283529); conditions: mRNA level, 48 h; actives raise or lower the signal
In short: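 HepaRG, 48 h exposure, 8-pt half-log series (top 100 uM), 0.5% DMSO vehicle, duplicates. Readout: STAT3 transcript by Fluidigm qRT-PCR, housekeeping-normalized; bidirectional fit vs DMSO baseline.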

[4] = read-out: solute carrier (SLCO1B1), SLCO1B1 (gene 10599); assay: LTEA_HepaRG_SLCO1B1: Life Technologies and Expression Analysis (LTEA) Assay for solute carrier (SLCO1B1) using HepaRG (AID 2283530); conditions: mRNA level, 48 h; actives raise or lower the signal
In short: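 Gain or loss of SLCO1B1 mRNA is fitted against the 0.5% DMSO vehicle in human HepaRG liver cells treated 48 h at up to 100 uM in half-log steps. Expression comes from qRT-PCR normalized to endogenous controls.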

[5] = read-out: sulfotransferase 2A1 (SULT2A1), SULT2A1 (gene 6822); assay: LTEA_HepaRG_SULT2A1: Life Technologies and Expression Analysis (LTEA) Assay for sulfotransferase 2A1 (SULT2A1) using HepaRG (AID 2283531); conditions: mRNA level, 48 h; actives raise or lower the signal
In short: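 Cells were plated and cultured 48 h, switched to serum-free induction medium, then dosed in duplicate for 48 h (8 concentrations, max 100 uM). RNA was isolated and SULT2A1 expression measured by qRT-PCR; gain or loss of signal fitted relative to DMSO.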

[6] = read-out: Transforming Growth Factor (TGFA), TGFA (gene 7039); assay: LTEA_HepaRG_TGFA: Life Technologies and Expression Analysis (LTEA) Assay for Transforming Growth Factor (TGFA) using HepaRG (AID 2283532); conditions: mRNA level, 48 h; actives raise or lower the signal
In short: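 qRT-PCR read-out of TGFA transcript, normalized to three housekeeping genes, fitted bidirectionally against 0.5% DMSO baseline. Human HepaRG cultures received chemicals for 48 h at eight half-log concentrations, top 100 uM.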

[7] = read-out: Transforming Growth Factor (TGFB1), TGFB1 (gene 7040); assay: LTEA_HepaRG_TGFB1: Life Technologies and Expression Analysis (LTEA) Assay for Transforming Growth Factor (TGFB1) Transporter using HepaRG (AID 2283533); conditions: mRNA level, 48 h; actives raise or lower the signal
In short: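 Expression change of TGFB1 in human HepaRG cells is measured after a 48 h chemical exposure, up to 100 uM in 0.5% DMSO vehicle. Curves are fitted in both directions relative to the DMSO baseline.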

[8] = read-out: TIMP1, TIMP1 (gene 7076); assay: LTEA_HepaRG_TIMP1: Life Technologies and Expression Analysis (LTEA) Assay for TIMP1 using HepaRG (AID 2283534); conditions: mRNA level, 48 h; actives raise or lower the signal
In short: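 We dosed human liver HepaRG cultures for 48 hours with up to 100 uM test chemical and measured TIMP1 expression by qRT-PCR. Activity in either direction is fitted relative to the 0.5% DMSO vehicle.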

[9] = read-out: Tumor necrosis factor receptor 1 (TNFRSF1A), TNFRSF1A (gene 7132); assay: LTEA_HepaRG_TNFRSF1A: Life Technologies and Expression Analysis (LTEA) Assay for Tumor necrosis factor receptor 1 (TNFRSF1A) using HepaRG (AID 2283535); conditions: mRNA level, 48 h; actives raise or lower the signal
In short: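 Expression of TNFRSF1A in human HepaRG liver cells was measured by qRT-PCR 48 h after chemical dosing (maximum 100 uM). Bidirectional curve fitting used 0.5% DMSO as baseline.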

[10] = read-out: Thyroid Hormone Responsive (THRSP), THRSP (gene 7069); assay: LTEA_HepaRG_THRSP: Life Technologies and Expression Analysis (LTEA) Assay for Thyroid Hormone Responsive (THRSP) using HepaRG (AID 2283536); conditions: mRNA level, 48 h; actives raise or lower the signal
In short: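 qRT-PCR read-out (Fluidigm TaqMan), housekeeping-normalized (ACTB/GAPDH/POLR2A). HepaRG, 48 h chemical exposure, 8-pt half-log series from 100 uM in 0.5% DMSO, duplicates. Bidirectional curve fit vs 0.5% DMSO baseline.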

[11] = read-out: Cellular tumor antigen p53 (Homo sapiens) (UniProt P04637); assay: LTEA_HepaRG_TP53: Life Technologies and Expression Analysis (LTEA) Assay for Tumor Protein P53 (TP53) using HepaRG (AID 2283537); conditions: mRNA level, 48 h; actives raise or lower the signal
In short: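 HepaRG, 48 h exposure, top 100 uM, half-log 8-point, 0.5% DMSO vehicle, duplicates. Read: TP53 mRNA by TaqMan qRT-PCR, normalised to ACTB/GAPDH/POLR2A; bidirectional fit vs DMSO.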

[12] = read-out: UDP glucuronosyltransferase (UGT1A1), UGT1A1 (gene 54658); assay: LTEA_HepaRG_UGT1A1: Life Technologies and Expression Analysis (LTEA) Assay for UDP glucuronosyltransferase (UGT1A1) using HepaRG (AID 2283538); conditions: mRNA level, 48 h; actives raise or lower the signal
In short: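 Cells are plated, cultured 48 h, switched to serum-free induction medium, then dosed 48 h at eight concentrations (max 100 uM, 0.5% DMSO). RNA is isolated and UGT1A1 expression measured by qRT-PCR; changes versus DMSO are fitted in both directions.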

[13] = read-out: UDP glucuronosyltransferase (UGT1A6), UGT1A6 (gene 54578); assay: LTEA_HepaRG_UGT1A6: Life Technologies and Expression Analysis (LTEA) Assay for UDP glucuronosyltransferase (UGT1A6) using HepaRG (AID 2283539); conditions: mRNA level, 48 h; actives raise or lower the signal
In short: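 Endpoint is UGT1A6 transcript induction or loss in a human liver cell line, quantified by TaqMan qRT-PCR 48 h after dosing. Concentrations ran from 100 uM downward in half-log steps in 0.5% DMSO; activity was fitted in both directions versus vehicle.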

[14] = read-out: X-box binding protein 1 (XBP1), XBP1 (gene 7494); assay: LTEA_HepaRG_XBP1: Life Technologies and Expression Analysis (LTEA) Assay for X-box binding protein 1 (XBP1) using HepaRG (AID 2283540); conditions: mRNA level, 48 h; actives raise or lower the signal
In short: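 Human HepaRG monolayers receive test chemical for 48 h across an eight-point half-log series starting at 100 uM. XBP1 mRNA gain or loss is scored against DMSO by qRT-PCR.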

[15] = LTEA_HepaRG_LDH_cytotoxicity: Cytotoxicity Assessment in the Life Technologies and Expression Analysis (LTEA) Assay (AID 2283563; active = hit-call score of the fitted dose curve at least 0.9, where 1 is the maximum)
In short: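 Human HepaRG hepatic cells are treated with test chemicals for 48 h at up to 100 uM in 0.5% DMSO. Cytotoxicity is scored from medium LDH against the vehicle control.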

[16] = ATG_XTT_Cytotoxicity: Cytotoxicity Assessment in the Attagene TRANS-FACTORIAL HepG2 Assay (AID 2283584; active = hit-call score of the fitted dose curve at least 0.9, where 1 is the maximum)
In short: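 Transfect HepG2 with GAL4-UAS reporter units, dose compound, incubate 24 h, then measure viable cell number by XTT. Fit concentration response against DMSO baseline.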

[17] = TOX21_p53_BLA_p2_viability: Viability Assessment in the Tox21 HCT-116 p53 Agonism Beta-lactamase Assay, Phase 2 (AID 2283591; active = hit-call score of the fitted dose curve at least 0.9, where 1 is the maximum;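 also: compound exposure lasted 16 h at 37 °C; actives lower the ATP signal meaning cytotoxicity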)
In short: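 HCT116 p53-bla cells, 4000/well, dosed after 5 h plating (217-fold dilution of DMSO stocks) and incubated 16 h at 37C. Viability taken as cellular ATP by CellTiter-Glo luminescence after 30 min RT; signal loss marks cytotoxicity.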

[18] = biological target: Cellular tumor antigen p53 (Homo sapiens) (UniProt P04637); assay: TOX21_p53_BLA_p3_ratio: Tox21 HCT-116 p53 Agonism Beta-lactamase Assay, Ratio, Phase 3 (AID 2283596; active = hit-call score of the fitted dose curve at least 0.9, where 1 is the maximum)
Chain of Cellular tumor antigen p53 (Homo sapiens) (P04637 whole entry, looked up): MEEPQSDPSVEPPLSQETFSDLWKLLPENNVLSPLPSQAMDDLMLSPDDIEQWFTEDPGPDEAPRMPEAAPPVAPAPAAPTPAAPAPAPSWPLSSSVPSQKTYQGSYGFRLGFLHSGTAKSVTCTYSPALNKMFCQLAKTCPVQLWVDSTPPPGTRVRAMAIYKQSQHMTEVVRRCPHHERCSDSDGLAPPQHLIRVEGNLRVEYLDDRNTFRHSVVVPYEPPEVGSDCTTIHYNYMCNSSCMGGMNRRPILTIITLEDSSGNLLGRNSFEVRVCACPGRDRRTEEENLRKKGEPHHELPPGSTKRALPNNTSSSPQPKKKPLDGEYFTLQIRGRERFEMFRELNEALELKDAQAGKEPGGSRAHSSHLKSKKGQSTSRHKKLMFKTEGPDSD
In short: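 Cells were seeded at 4000/well, rested 5 h at 37C, then dosed with DMSO compound solutions (217-fold dilution) for 16 h. CCF4-AM substrate was loaded for 2 h at room temperature, and the 460/530 nm emission ratio was fitted for gain of signal versus DMSO.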

[19] = biological target: Cellular tumor antigen p53 (Homo sapiens) (UniProt P04637); assay: TOX21_p53_BLA_p2_ratio: Tox21 HCT-116 p53 Agonism Beta-lactamase Assay, Ratio, Phase 2 (AID 2283592; active = hit-call score of the fitted dose curve at least 0.9, where 1 is the maximum)
In short: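 Cleaved-to-uncleaved substrate ratio (460 vs 530 nm) measured in HCT116 cells with an inducible beta-lactamase reporter linked to p53 activity. Compounds incubated 16 h at 37C before 2 h room-temperature CCF4-AM loading.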

Measured: AC50

Chain of Nuclear factor erythroid 2-related factor 2 (Homo sapiens) (Q16236 whole entry, looked up): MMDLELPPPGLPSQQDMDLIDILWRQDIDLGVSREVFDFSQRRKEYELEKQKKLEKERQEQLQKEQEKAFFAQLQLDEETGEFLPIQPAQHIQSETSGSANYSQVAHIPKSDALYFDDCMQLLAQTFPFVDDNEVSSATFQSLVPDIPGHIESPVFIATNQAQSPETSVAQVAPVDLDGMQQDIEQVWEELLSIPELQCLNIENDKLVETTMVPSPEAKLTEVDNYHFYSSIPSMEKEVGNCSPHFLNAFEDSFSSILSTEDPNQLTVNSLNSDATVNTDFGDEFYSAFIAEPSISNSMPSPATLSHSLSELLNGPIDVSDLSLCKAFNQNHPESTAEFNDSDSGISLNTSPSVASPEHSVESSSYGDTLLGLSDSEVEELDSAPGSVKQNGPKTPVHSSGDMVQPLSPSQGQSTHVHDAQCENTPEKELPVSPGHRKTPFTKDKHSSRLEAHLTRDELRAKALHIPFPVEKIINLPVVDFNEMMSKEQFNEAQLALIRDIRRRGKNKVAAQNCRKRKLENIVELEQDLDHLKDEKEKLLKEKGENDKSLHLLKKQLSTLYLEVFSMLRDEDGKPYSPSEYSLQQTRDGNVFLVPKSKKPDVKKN
Chain of Signal transducer and activator of transcription 3 (Homo sapiens) (P40763 whole entry, looked up): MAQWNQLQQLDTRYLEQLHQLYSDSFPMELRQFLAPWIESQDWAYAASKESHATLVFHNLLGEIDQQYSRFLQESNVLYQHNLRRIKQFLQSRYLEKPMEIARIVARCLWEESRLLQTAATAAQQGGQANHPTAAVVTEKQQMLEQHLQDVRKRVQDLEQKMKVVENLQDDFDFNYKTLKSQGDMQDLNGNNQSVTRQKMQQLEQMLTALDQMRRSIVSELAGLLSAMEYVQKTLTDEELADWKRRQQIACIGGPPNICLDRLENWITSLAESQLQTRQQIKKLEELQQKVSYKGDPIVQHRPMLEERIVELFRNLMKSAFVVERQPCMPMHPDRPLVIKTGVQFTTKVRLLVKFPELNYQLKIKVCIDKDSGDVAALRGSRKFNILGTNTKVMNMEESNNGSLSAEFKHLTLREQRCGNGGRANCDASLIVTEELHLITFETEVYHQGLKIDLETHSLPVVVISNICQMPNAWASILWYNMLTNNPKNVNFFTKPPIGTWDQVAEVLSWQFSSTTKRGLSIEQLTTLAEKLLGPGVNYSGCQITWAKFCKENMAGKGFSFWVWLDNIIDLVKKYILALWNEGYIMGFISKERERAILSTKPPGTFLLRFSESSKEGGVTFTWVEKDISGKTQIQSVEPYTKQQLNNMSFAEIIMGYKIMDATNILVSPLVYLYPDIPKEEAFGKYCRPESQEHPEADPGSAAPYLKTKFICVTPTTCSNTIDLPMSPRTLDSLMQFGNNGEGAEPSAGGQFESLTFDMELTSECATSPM

CCc1ccc(CCOc2ccc(CC3SC(=O)NC3=O)cc2)nc1 (centres undefined)
active: [1] 50 µM | [4] 67.5 µM | [5] 81.1 µM | [6] 24 µM | [10] 83.8 µM | [11] 80.4 µM | [12] 12.2 µM
not listed: [19]
inactive: all other assays above

COc1ccc([N+](=O)[O-])cc1N
active: [10] 9.92 µM | [12] 50 µM
not listed: [5] | [17] | [19]
inactive: all other assays above

CC(C)(C)c1cccc(C(C)(C)C)c1O
not listed: [14] | [19]
inactive: all other assays above

CC1=C(/C=C/C(C)=C/C=C/C(C)=C/C(=O)O)C(C)(C)CCC1
inactive: [3] | [6] | [7] | [8] | [9] | [10] | [11] | [15] | [16] | [19] | [18]
active: [1] 20.4 µM | [2] 1.09 µM | [4] 11.5 µM | [5] 0.812 µM | [12] 13 µM | [13] 16.9 µM | [18] 85.7 µM
